PubChem BioAssay AID651650 (Sanford-Burnham Center for Chemical Genomics, 2012)

target: Neuropilin-1 (Homo sapiens) (UniProt O14786); assay: blockers of CendR peptide binding to NRP-1 – biochemical, FP and AlphaScreen panel, dose response (AID 651650); conditions: NRP-1 b1b2 / RPARPAR peptide binding, FP or AlphaScreen; run 1, at 100 µM (top of the series)
Sequence (O14786 whole entry, looked up): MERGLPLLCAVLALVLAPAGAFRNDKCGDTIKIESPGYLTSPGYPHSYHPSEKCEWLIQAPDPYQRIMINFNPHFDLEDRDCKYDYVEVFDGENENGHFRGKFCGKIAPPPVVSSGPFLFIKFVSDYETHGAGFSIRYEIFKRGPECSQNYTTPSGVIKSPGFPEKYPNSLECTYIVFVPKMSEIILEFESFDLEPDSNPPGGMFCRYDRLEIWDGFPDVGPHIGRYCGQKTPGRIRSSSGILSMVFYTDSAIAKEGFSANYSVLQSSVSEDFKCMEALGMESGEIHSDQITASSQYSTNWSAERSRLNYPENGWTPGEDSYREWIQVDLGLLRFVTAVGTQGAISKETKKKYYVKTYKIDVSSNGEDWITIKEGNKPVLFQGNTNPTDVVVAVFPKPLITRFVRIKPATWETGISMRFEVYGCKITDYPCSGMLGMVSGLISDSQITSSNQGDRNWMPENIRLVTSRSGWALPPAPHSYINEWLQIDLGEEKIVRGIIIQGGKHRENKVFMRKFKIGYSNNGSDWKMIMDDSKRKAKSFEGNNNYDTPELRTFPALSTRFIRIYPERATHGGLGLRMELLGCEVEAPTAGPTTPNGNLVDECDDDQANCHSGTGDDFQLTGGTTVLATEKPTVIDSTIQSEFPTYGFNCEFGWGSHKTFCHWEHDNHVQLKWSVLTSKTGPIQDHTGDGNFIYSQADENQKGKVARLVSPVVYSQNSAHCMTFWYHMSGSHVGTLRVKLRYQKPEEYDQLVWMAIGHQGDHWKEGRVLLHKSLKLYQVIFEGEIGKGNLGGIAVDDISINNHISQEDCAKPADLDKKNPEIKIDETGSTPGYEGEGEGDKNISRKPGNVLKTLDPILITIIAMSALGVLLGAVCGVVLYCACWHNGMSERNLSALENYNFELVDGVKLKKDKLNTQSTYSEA

Row | Compound | inhibition
1 | C=C1C[C@@]23CCC4[C@@](C)(CCC[C@@]4(C)C(=O)O)C2CC[C@]1(O)C3 (stereo partly drawn) | 63.6%
2 | COc1cc(C(=O)Nc2cc3c(cc2N2CCCCC2)n(C)c(=O)n3C)cc(OC)c1OC | 57.1%
3 | c1cc(CNc2ccc3c(c2)OCO3)ccn1 | 27.1%
4 | CCc1ccc(NS(=O)(=O)c2c(C(=O)N3CCCCCC3)c(C)n(C)c2C)cc1 | 31.1%
5 | CCOC(=O)Cc1ccc(NS(=O)(=O)c2ccc(SC)cc2)cc1 | 19.4%
6 | O=C(c1ccc(-c2cccc(Cl)c2)o1)N1CCN(c2ccc([N+](=O)[O-])cc2)CC1 | 21.7%
7 | COC(=O)c1ccn(C(=O)c2ccc(Cl)cc2)n1 | 39.2%
8 | Cc1ccc(C(=O)NCCCc2ccccc2)c(C)c1 | 37.1%
9 | C/C(=N\NC(=O)c1cc(O)ccc1O)c1cccc(NC(=O)c2cccc(Cl)c2)c1 | 27.7%
10 | CCOC(=O)C1=C(C)NC2=C(C(=O)CCC2)C1c1cn(Cc2ccc(Cl)cc2Cl)nc1-c1ccccc1 (stereo not drawn) | 72.6%
11 | CCOC(=O)Cn1c(=O)n(Cc2ccco2)c(=O)c2ccc(C(=O)NC3CCCC3)cc21 | 61%
12 | O=C(CSc1nc2ccc(Cl)cc2[nH]1)NCCc1ccccc1 | 18.8%
13 | CC(Nc1nc(-c2ccc(F)cc2)cs1)c1nc2cc(C(F)(F)F)ccc2n1CCOCCO (stereo not drawn) | 43.3%
14 | CCOc1ccc(N2C(=O)CC(N3CCN(c4ccc(Cl)cc4)CC3)C2=O)cc1 (stereo not drawn) | 86.2%
15 | COC(=O)c1c(NC(=O)CN(c2ccccc2)S(C)(=O)=O)sc2c1CCCC2 | 84%
16 | O=C(NCc1ccccc1)c1cccc(S(=O)(=O)N2CCCCC2)c1 | 61.2%
17 | COc1ccc2c(c1OC)CN1CCc3cc4c(cc3[C@@H]1[C@@H]2O)OCO4 | -3.65%
18 | CC(O)(c1cccnc1)c1nc(/C=C/c2ccccc2)cs1 (stereo not drawn) | 42.6%
19 | CCOC(=O)Cc1csc(NC(=O)CSc2ncnc3c2cnn3-c2ccccc2Cl)n1 | 11.5%

Row | Compound | inhibition
20 | O=C(COc1ccc(S(=O)(=O)N2CCCC2)cc1)Nc1ccc2c(c1)OCCO2 | 34%
21 | COc1ccc(Nc2nc(-c3cccnc3)nc3ccccc23)cn1 | 68.3%
22 | CCN(CC)C(=O)c1cccc(-c2csc(C(NC(C)=O)c3cccc(OC)c3)n2)c1 (stereo not drawn) | 18.7%
23 | CC1(c2ccccc2)CC(C)(C)n2c(O)c(C3=NC(=S)NC3=O)c3cccc1c32 (stereo not drawn) | 12.3%
24 | COc1ccc(C(=O)COC(=O)C(CCSC)NS(=O)(=O)c2ccc(Cl)cc2)cc1 (stereo not drawn) | -2.36%
25 | CN(Cc1cnn(C)c1)C(=O)c1cc2ccccc2oc1=O | 29.1%
26 | COc1ccccc1C(=O)NC(=O)CSc1nncn1C | 30.4%
27 | COc1ccc(S(=O)(=O)N2CCCCC2)cc1NC(=O)c1c(F)cccc1Cl | 37.3%
28 | COC(=O)c1ccccc1NC(=O)CSc1nc(C)cc(C)n1 | 45.7%
29 | COC(=O)C[C@H]1c2cc(F)ccc2S(=O)(=O)N1C(C)C | 29.9%
30 | COc1ccc(Cl)cc1S(=O)(=O)N1CCN(CC(=O)C(C)(C)C)CC1 | -4.16%
31 | COCCNC(=O)c1cc(-c2ccccc2)nn1CC1CC(c2cccc([N+](=O)[O-])c2)=NO1 (stereo not drawn) | 14.3%
32 | CC(=O)/C(=N\Nc1ccc(Cl)cc1Cl)Sc1cccc2cccnc12 | 24.8%
33 | COc1cc2c(cc1OC)C(Nc1ccc(S(N)(=O)=O)cc1)=NC(C)(C)C2 | 71.9%
34 | C[C@@H](C(=O)Nc1cccnc1)n1c(=O)[nH]c2ccccc2c1=O | 44.7%
35 | COc1ccc(CCN=C2SCC(=O)N2Cc2ccccc2)cc1OC | 28.8%
36 | Cc1ccc(C(=O)O)cc1NC(=O)Nc1cccc2ccccc12 | 30.6%
37 | COc1ccc(-c2csc(NCCc3nc4cc(C(=O)NCCCO)ccc4n3Cc3ccc(C)cc3)n2)cc1 | 90.9%
38 | Cn1c(=NC(=O)COc2ccccc2)sc2ccccc21 | -1.2%
